Among the data in PubChem BioAssay (NCI) are growth values, retold here.

Compounds without any hit were thinned out: in the full panel of roughly 83,000, 20% have a hit.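 Testing used 96-well plates and a 48-hour single-concentration exposure. Example: -40 means 40% of the starting cells died.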 Values without a mark were called inactive. Calls of active or inactive are those of the source. Rule for the calls: active = growth percent below 10; inactive = the rest.

Common to all, as to experiment: NCI-60 one-dose screen, 48 h (100 = growth as untreated, 0 = no growth, -100 = all killed)
Common to all, as to settings: 10 µM unless noted

The subject of assay [1] is SK-MEL-2 melanoma.
Assay [2] has as its system EKVX NSCLC.
Assay [3] deals with SN12C renal.
For assay [4], the system named is UO-31 renal.
Assay [5] concerns TK-10 renal.
Assay [6] concerns ACHN renal.
Assay [7] deals with CAKI-1 renal.
The test system of assay [8] is CCRF-CEM leukemia.
Assay [9] has as its system MOLT-4 leukemia.
In assay [10] the test system is SR leukemia.
In assay [11] the test system is RPMI-8226 leukemia.
The subject of assay [12] is OVCAR-8 ovarian.
Assay [13] relates to OVCAR-5 ovarian.
In assay [14] the test system is OVCAR-4 ovarian.
Assay [15] relates to SK-OV-3 ovarian.
The subject of assay [16] is IGROV1 ovarian.
For assay [17], the system named is OVCAR-3 ovarian.
Assay [18] has as its system HS 578T breast.
Assay [19] deals with NCI/ADR-RES ovarian.
Assay [20] deals with A498 renal.

Regarding `CCOC(=O)c1c(C)c2c(n1Cc1ccccc1)CSCC2=O`, the growth in [1] is -14.5% [100 µM] (active); in assay [2] it was 12.4% [100 µM]; in assay [3], 13.7% [100 µM]; in assay [4], 24.6% [100 µM]; in assay [5], 11.5% [100 µM]; in assay [6] it was 10.6% [100 µM]. The growth in assay [7] was -30.5% [100 µM] (active); in [8] it was 10.5% [100 µM]; in [9] it was 12.9% [100 µM]; in [10] it was -2.43% [100 µM] (active); in assay [11], -5.25% [100 µM] (active); in assay [12] it was 17.7% [100 µM]. Moreover, the growth in [13] was 33.6% [100 µM]; in [14] it was 11.8% [100 µM]; in assay [15], 19.8% [100 µM]; in [16], 32.6% [100 µM]; in assay [17] it was -2.49% [100 µM] (active); in [18] it was 46.8% [100 µM]. Besides, the growth in [19] is -5.65% [100 µM] (active).
Consider `COc1ccc2c(c1)/C(=N/c1n[nH]c(=S)s1)C(=O)N2`, for which the growth is 105% in assay [1]; 98.6% in assay [2]; 97.8% in assay [3]; 74.3% in [4]; 115% in [5]; 83.6% in [6]. The growth is 78.4% in [7]; 44.5% in assay [8]; 76.2% in assay [9]; 69.9% in assay [10]; 54.1% in [11]; 92.8% in [12]. Moreover, the growth in assay [13] is 102%; in assay [14], 97.7%; in [15] it was 148%; in assay [16], 75.3%; in assay [17], 96.2%; in [18], 91.7%. Besides, the growth in assay [19] was 94%.
Take `CC[N+]1(CC)CC[N+]2(CCCC(C)CC2)CC1` (stereo not drawn): the growth was 110% in assay [1]; 100% in assay [2]; 96.4% in [3]; 94.7% in assay [4]; 104% in [5]; 104% in [6]. In addition, the growth in assay [7] was 101%; in assay [8] it was 107%; in assay [9], 105%; in [10] it was 106%; in assay [11] it was 99.9%; in assay [12] it was 105%. The growth in assay [13] was 94.8%; in assay [14], 111%; in [15], 104%; in assay [16], 95.6%; in assay [17], 111%; in assay [18], 107%. The growth in [19] was 111%.
Consider `COc1ccc(C2=NN(C(C)=O)C(c3cn(-c4ccccc4)nc3-c3ccc(Cl)cc3)C2)cc1` (stereo not drawn), for which the growth was 63.7% in assay [1]; 41.3% in assay [2]; 32.8% in [3]; 38.5% in assay [4]; 12.1% in assay [5]; 8.45% (active) in assay [6]. In addition, the growth is 28% in [7]; 24% in [8]; 43.6% in assay [9]; 10.7% in assay [10]; 37.3% in assay [11]; 17.1% in assay [12]. Further, the growth was 68.1% in assay [13]; -23.5% (active) in [14]; 38.1% in assay [15]; 54.1% in [16]; -42.6% (active) in assay [17]; 26.2% in [18]. The growth in assay [19] was 15.3%.
In the case of `CNC(C)[C@H]1CCC2C3CC=C4C(=O)[C@@H](NC(=O)C=C(C)C)CC[C@]4(C)C3CC[C@@]21C` (stereo partly drawn), the growth was 23.8% in assay [1]; 24.2% in [2]; 17% in assay [3]; -35.5% (active) in assay [4]; 60.1% in assay [5]; 26% in assay [6]. In addition, the growth in assay [7] is 3.96% (active); in assay [8], -20% (active); in assay [9], -55.8% (active); in assay [10], -49.7% (active); in assay [11] it was -43.7% (active); in [12] it was 42.5%. In addition, the growth in [13] was 66.3%; in assay [14] it was -13.3% (active); in [15] it was 46.4%; in assay [16], 9.81% (active); in [17], -14% (active); in assay [18] it was 10.2%. In addition, the growth in assay [19] is 39.1%.
As to `CCCCCCCCCCCCCCCCCCOc1ccccc1CC(=O)NCC[N+]1(C)CCCCC1`, the growth in assay [1] was 64.5%; in [2], 89.1%; in assay [3] it was 33%; in [4], 76.2%; in assay [5], 42.1%; in assay [6], 93.6%. For the same molecule, the growth is 79.3% in [7]; 66% in [20]; 17.1% in assay [8]; 26.3% in [10]; 50.9% in assay [11]; 57.1% in assay [12]. Moreover, the growth in assay [13] is 30%; in assay [15] it was 77%; in [16] it was -8.66% (active); in assay [17] it was 46.5%; in assay [18], 61.8%; in assay [19], 104%.
Regarding `CCOC(=O)CC1CSC(Nc2ccccc2)=N1` (stereo not drawn), the growth in assay [1] is 97.4%; in [2], 104%; in [3], 103%; in assay [4], 91.8%; in assay [5], 86%; in assay [6] it was 105%. Further, the growth in assay [7] is 103%; in [8], 98.3%; in assay [9], 101%; in [10] it was 98.5%; in [11], 105%; in [12], 101%. Besides, the growth in assay [13] was 104%; in assay [14], 112%; in [15], 105%; in assay [16], 103%; in assay [18], 103%; in [19] it was 99.8%.
In the case of `C=C1CC[C@@H]2[C@](C)(COC(C)=O)[C@H](OC(C)=O)CC[C@@]2(C)[C@@H]1CC(Nc1ccc(S(=O)(=O)NC(C)=O)cc1)C1=CCOC1=O` (stereo partly drawn), the growth is -7.41% (active) in assay [1]; 57.5% in [2]; 1.94% (active) in [3]; -58.5% (active) in assay [4]; 2.78% (active) in assay [5]; -63.2% (active) in assay [6]. Further, the growth in assay [7] was 30.3%; in assay [8], -27.9% (active); in [9] it was 0.118% (active); in [10] it was 2.08% (active); in assay [11] it was -16.2% (active); in [12], -18.2% (active). Further, the growth in assay [13] was -40.1% (active); in assay [14] it was 26.1%; in assay [15], 67.3%; in assay [16], -10% (active); in assay [17], -87.7% (active); in [18] it was 32.5%. The growth in assay [19] was 11.9%.
For `CCN1C(=O)N(CC)C2C1NC(=S)N2/N=C/c1ccc(OC)cc1` (stereo not drawn), the growth is 65% in assay [1]; 79.6% in assay [2]; 62.6% in assay [3]; 51.8% in assay [4]; 79.8% in [5]; 64% in assay [6]. Besides, the growth in assay [7] is 32.9%; in assay [8] it was 52.8%; in [9] it was 47.7%; in assay [10], 24.1%; in assay [11], 85.4%; in [12], 70.4%. Moreover, the growth was 82.7% in assay [13]; 81% in assay [14]; 57% in assay [15]; 44.9% in assay [16]; 17.1% in [17]; 47.5% in assay [18]. The growth in assay [19] was 57.4%.
On to `CCOC(=O)C1=C(C)C(Cl)=N/C1=C\c1[nH]c(Cl)c(C)c1C(=O)OCC`, for which the growth in assay [1] was 109%; in [2], 99.5%; in assay [3], 100%; in [4], 86.5%; in assay [5], 109%; in assay [6], 107%. For the same molecule, the growth in [7] was 94.5%; in assay [8], 51.9%; in assay [9], 80.3%; in assay [10] it was 86.3%; in assay [11] it was 65.1%; in [12], 99.1%. In addition, the growth in assay [13] is 124%; in [14], 95.4%; in assay [15], 81.8%; in assay [16], 112%; in [17], 116%; in assay [18], 103%. For the same molecule, the growth in [19] is 104%.
Turning to `Cc1ccc(S(=O)(=O)c2nc(-c3ccccc3)oc2Sc2nc3ccccc3s2)cc1`, the growth in assay [1] was 88.6%; in assay [2] it was 97.1%; in assay [3], 61.4%; in assay [4] it was 64.3%; in [5] it was 111%; in assay [6], 96.8%. Besides, the growth in assay [7] was 91.5%; in [8] it was 23.6%; in assay [9], 12.3%; in [10] it was 15.5%; in [11] it was 56.7%; in assay [12], 60%. The growth was 124% in assay [13]; 55.5% in assay [14]; 116% in [15]; 80% in assay [16]; 101% in [18]; 70.7% in assay [19].
Take `CCN1CCN(C(=O)[C@]23CC[C@@H](C)[C@H](C)[C@@H]2C2=CC[C@@H]4[C@@]5(C)C/C(=C/c6cccnc6)C(=O)C(C)(C)[C@@H]5CC[C@@]4(C)[C@]2(C)CC3)CC1`: the growth is 28.3% in [1]; 41.5% in assay [2]; 29.6% in assay [3]; 10.5% in [4]; 43.1% in assay [5]; 20.7% in assay [6]. The growth is 39.8% in assay [7]; 8.77% (active) in assay [8]; 2.7% (active) in assay [9]; -4.44% (active) in assay [10]; -15.2% (active) in assay [11]; 32.6% in [12]. The growth in [13] is 56.7%; in assay [14], 26.7%; in assay [15] it was 54.3%; in assay [16], 50.9%; in assay [17], 25.9%; in assay [18], 25.2%. Moreover, the growth in assay [19] was 26.7%.
Regarding `CCNC(=O)Oc1ccc(/C(=C(/C)Cc2ccc(OC)cc2)c2ccc(OCCN3CCCCC3)cc2)cc1`, the growth was 92.3% in [1]; 79.8% in assay [2]; 71.4% in assay [3]; 50.5% in [4]; 82.6% in assay [5]; 94.8% in assay [6]. The growth in [7] was 90%; in assay [8], 36.5%; in assay [9], 31.4%; in assay [10] it was -32% (active); in [11], 22.5%; in assay [12] it was 81.8%. Further, the growth in [13] is 89.6%; in [14], 75.1%; in assay [15], 90.7%; in assay [16], 77.7%; in assay [17], 74.6%; in assay [18], 64.5%. Further, the growth in assay [19] is 85.1%.
For the molecule `O=C1Nc2ccccc2C1(c1c[nH]c2ccccc12)c1c[nH]c2ccccc12`, the growth is 87.7% in assay [1]; 23.3% in assay [2]; 1.17% (active) in assay [3]; 33.6% in [4]; -10.1% (active) in assay [5]; 1.55% (active) in assay [6]. Also, the growth was 44% in assay [7]; 65% in assay [8]; 46.7% in [9]; 77.1% in assay [10]; 77.5% in assay [11]; -9.32% (active) in [12]. For the same molecule, the growth in assay [13] is 65.4%; in [14], -25.2% (active); in assay [15] it was 72.8%; in assay [16] it was 8.3% (active); in assay [17], -47.2% (active); in [18], -17.9% (active). The growth in assay [19] is 27.1%.
